Here are results for 22 molecules from paper PMC12136788.

T1: UNK ZnF1-3 (human, UniProt Q9C0B0 31-174)
T1 sequence: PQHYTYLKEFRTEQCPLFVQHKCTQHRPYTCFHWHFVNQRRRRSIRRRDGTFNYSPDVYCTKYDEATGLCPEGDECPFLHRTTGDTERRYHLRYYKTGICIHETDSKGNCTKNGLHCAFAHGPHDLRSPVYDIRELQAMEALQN

B1: chr9:35286173:35286174:+_ENSMUSG00000038119_ENSMUST00000042842|mus_hu|FALSE|FALSE (ssRNA)
RNA: GGGAGUUCUACAGUCCGACGAUCAGUGUUAUUGUUACUUGAUGGAAUGUACGUCCACUUUAGCAUGAUCUGAGUAUCGCUGACAGCCUCUGUGUAUGCAAUGUGAGGUCCAGUUAUUGGACGGCUGGAAAAGCGAUUGGGGAACAACAGAGGAUUGAGCAUCA
B2: chr1:39494564:39494565:+_ENSG00000168653_ENST00000372967|hu_hu|hu_hu_hu_mus_True|28_68 (ssRNA)
RNA: GGGAGUUCUACAGUCCGACGAUCAUGCAUUCGCCUCAUCGUUUUGUACCGAAGCAAGCACUCUUCGAAAUCAUCAUACUCUAUCUUGCACUCCUUUUUCGCCCGGGUAUAACCGAUCCCGUGUGCACACUCUAUCCACUCUUUCAACAGAGGAUUGAGCAUCA
B3: 3369786_3369906_1343_3pUTR_ENSMUSG00000025899_ENSMUST00000053407|mouse|control|control (ssRNA)
RNA: GGGAGUUCUACAGUCCGACGAUCAGUCCUUGUUGAUGCCAAGGUAUUUUCCAUUUCCACAUCCGAUAUCUGCCACUAUGGAACCACUUGGCAAAGCUUUCAGGAACUCUACUAUGCGUGGCCAUGGGCUAUGUCUUGUGCUGCCAACAGAGGAUUGAGCAUCA
B4: chr7:141450121:141450122:+_ENSG00000106028_ENST00000265304|hu_mus|hu_hu_hu_mus_True|68_88 (ssRNA)
RNA: GGGAGUUCUACAGUCCGACGAUCUCAUCCGUUCUAUGCCUUUUCUUUCGUCUGGUCACUCAGAAAUAUAAUAUUAUCAGCUAUGAUUGUUGUUGCUUGCCGCCUCACAUUGUUUUUAUCCAUGUACUCGCCAUAGUCCACUUUCAACAGAGGAUUGAGCAUCA
B5: 139369022_139369142_3059_CDS_ENSG00000148396_ENST00000313050|human|control|control (ssRNA)
RNA: GGGAGUUCUACAGUCCGACGAUCGUCAGAAUGGGACGGGUUGUACACGUUUACAGGAUUUUCCAAAGUCCUGCUUAAGGUAAAGUCUAGGGCUCCGUAAGUGUCUUCCUGAUGACUGGAAUGGUUUGCCUUAUUACCAUCAGGCAACAGAGGAUUGAGCAUCA
B6: chr1:109605286:109605287:-_ENSG00000197780_ENST00000461096|hu_mus|hu_hu_hu_mus_True|8_108 (ssRNA)
RNA: GGGAGUUCUACAGUCCGACGAUCAAGAACAAUAACAACAUUCAGUAACCUCUUUAAAUGCAAUUAUCCUUAUUAUAAGCUAAGCAGAAUAAUAAUUUAAUACCGUAAGUGAACUACACACAAAGCCGUGUAUUCAGAAAUGGUCAACAGAGGAUUGAGCAUCA
B7: 25140584_25140782_2291_CDS_ENSMUSG00000026965_ENSMUST00000028341|mouse|control|control (ssRNA)
RNA: GGGAGUUCUACAGUCCGACGAUCUGCCCAGAAGAGCAGUAGCUCCUCUUCCUUCUGGUCAGCCUGGGAGGCCAUGCCUGAGUCACUCUCAUCAUCACUGUCAAUCAGCACCAUGUUGUCCCUAUCCUGAGGCCGCUCUUCCUCCAACAGAGGAUUGAGCAUCA
B8: chr15:23003119:23003120:+_ENSG00000068793_ENST00000560848|hu_mus|FALSE|FALSE (ssRNA)
RNA: GGGAGUUCUACAGUCCGACGAUCUUAUAAAGUUAAGCUUUCAGAUCAAAAGUAGGUUCAGACAUAAUGGAAAAUAGCCCCUAAAAAUUUCAAUAUAGUUUACAUAAAGACAAACAUGCCAUCAGUUACUGGGAUGCUGUGAGCCAACAGAGGAUUGAGCAUCA
B9: chr11:60965468:60965469:-_ENSMUSG00000042506_ENSMUST00000041683|mus_mus|motif|central (ssRNA)
RNA: GGGAGUUCUACAGUCCGACGAUCCUAACCACAGUACAAUCAUUGGAUUUUUUUUCCCUCACGAUUUUUUAUUUCAAAGCGGUAAUAAAUGAAACAAACCACUUGUCAAAAAGAACAAUGAUUUUACACAAGGAAAAGCAUACACAACAGAGGAUUGAGCAUCA
B10: chr17:87833181:87833182:-_ENSMUSG00000036438_ENSMUST00000040440|perfect_dup|motif|central (ssRNA)
RNA: GGGAGUUCUACAGUCCGACGAUCCGGGCUUAGAUAUAGCCAGAGUAAGCCACAUGCAACAUGUUACUUCAUCAAUUUUCGGAAAUAAGGUUUAAGGACAAUGACAGUAAGAUAAGGGAAGAAAACAUGGAGGAAUGAAGUCCUCAACAGAGGAUUGAGCAUCA
B11: chr18:52893488:52893489:-_ENSG00000196628_ENST00000354452|hu_hu|hu_hu_hu_mus_True|8_18 (ssRNA)
RNA: GGGAGUUCUACAGUCCGACGAUCUAUUUAGACCAUUUCCGCGGAGUUAUGGCAUUUACUCAGUGCUGAUAGGUGGAAAAACUACUUCAACAGGGAUUUUUUUUUUCCUUAAUACAUGCCAAGAAUUGUGUGGCUGUAAAACAGCAACAGAGGAUUGAGCAUCA
B12: 137534387_137536831_709_CDS_ENSG00000094880_ENST00000394886|human|control|control (ssRNA)
RNA: GGGAGUUCUACAGUCCGACGAUCCUCCUCUAUCAACUGCAACUCUGUGUAUAUAUGAGCCAGAAAAAACUCUUUCAUCCAGGUGUCUGGCAAAGACAGGAACUUCAGCAUCUCUUUGUCUGUGAUCAGGUUACAGAGUUCUAACAACAGAGGAUUGAGCAUCA
B13: chr16:94651144:94651145:+_ENSMUSG00000040785_ENSMUST00000117648|mus_hu|mus_mus_mus_hu_True|68_108 (ssRNA)
RNA: GGGAGUUCUACAGUCCGACGAUCAUUCUCUUGGAUCAAGUGGCGAAUAACAUAGUCCACUGCUUCAUGGACAAAAUUUCUGCUAGAAAAACAGGUUGUAUAGUCUUCUGUGCUCAAAACUUUCCAAGAAAGCAAUUCUUUGAGCAACAGAGGAUUGAGCAUCA
B14: chr14:89307221:89307222:+_ENSG00000165533_ENST00000346301|hu_mus|hu_hu_hu_mus_False|58_98 (ssRNA)
RNA: GGGAGUUCUACAGUCCGACGAUCUCCUGUUUGGUUAGUUCCAGGGAGCUUCAAAGAUGUGCCAGGGCGUGGGACCUGAGCUAUAGCAUUUUCAUCCAGGAUCAUUUCAGCAAUUCCUUCCUGGUCCACAUCAAUUUCAUCUAUCAACAGAGGAUUGAGCAUCA
B15: chr3:179287964:179287965:+_ENSG00000136518_ENST00000429709|hu_hu|hu_hu_hu_mus_True|88_108 (ssRNA)
RNA: GGGAGUUCUACAGUCCGACGAUCCUUUAGAGGUGAAAUGGCCUCCAUAUUCUCCCUGGGCACGCGGAGGGCAUUGGUGUCUAUGUAGUAGGUGGGCCCGCCCUGCUUGCCUUUGUCACCAUCAAUCUCCAUCAUUGUACUUCCCAACAGAGGAUUGAGCAUCA
B16: chrX:71549400:71549401:+_ENSMUSG00000019087_ENSMUST00000019231|mus_hu|mus_mus_mus_hu_False|8_98 (ssRNA)
RNA: GGGAGUUCUACAGUCCGACGAUCGCAGUAGGAAGAGCAAACCUUUCCAGUCCAGUGCGCUGCAGGGUGGGAAAGCAACAACACGGACACCGUCCCACCCUCAACCCCCCCACUGGCACAGGGUCACAUCUGGGUCAUCAAAGACAACAGAGGAUUGAGCAUCA
B17: 120770645_120770765_141_5pUTR_ENSMUSG00000043207_ENSMUST00000058754|mouse|control|control (ssRNA)
RNA: GGGAGUUCUACAGUCCGACGAUCCUCAGCGACACGCGUCCCUCGGAGAGUGCCAGCGGUGUCACAACAAUACGGGUCCCUUCCGAGGGCUUCUUCAGACGCCCAUUCCCUCAGCUUUGCCAGAAGUGUCACAAAGACACGAUUCAACAGAGGAUUGAGCAUCA
B18: chr7:118215947:118215948:-_ENSMUSG00000005610_ENSMUST00000162415|mus_mus|FALSE|FALSE (ssRNA)
RNA: GGGAGUUCUACAGUCCGACGAUCGGUCCUUGCAAUAGACUGCCUCUGCUUGAGAACUUAGGAUGUAAUUAUUGCAUGCUGCUAAUAUUCUAUCUAAACAUUAAGGAUACUCCUAAAGUAUUUGAUGGUAGACUAUGAUUAAGACAACAGAGGAUUGAGCAUCA
B19: 78432385_78432637_487_CDS_ENSG00000162613_ENST00000370768|human|control|control (ssRNA)
RNA: GGGAGUUCUACAGUCCGACGAUCUUCAGGUGUUCCAGUUAACAUACAGGACCUUUCUGGAAGGCCACCACUGUCAGGAGCUAUCUGUAUUUUGCAUCCAGAUUCCUGUUGUAUGCGUGAGAUCUGUUCACCUCCUCUGCCAAUCAACAGAGGAUUGAGCAUCA
B20: chr8:35203877:35203878:-_ENSMUSG00000031513_ENSMUST00000033910|mus_hu|FALSE|FALSE (ssRNA)
RNA: GGGAGUUCUACAGUCCGACGAUCGGAAGGGCACAUCCAAGCAUCAAAAACAUCAGUCCGAUUGCUCCUCCAAAGGACAAACUAAUCAAAGCUUUGAUGCCUGCCAUGGCGGUGACGUCGCUCCUGGCUCCACGACCCGAGGCGCAACAGAGGAUUGAGCAUCA
B21: chr2:48026839:48026840:+_ENSG00000116062_ENST00000540021|hu_hu|hu_hu_hu_mus_False|38_108 (ssRNA)
RNA: GGGAGUUCUACAGUCCGACGAUCAUAGUGUGCCACUAGCGUCCUAAAUCUGGAACAGUGGCGGUCAUCCGAAAACUGGCCGAUGAAAAACUUGCCCAGUGAAGUAUCCACAAAGCAAACACCAUACACACGAGUGUGACCAGACAACAGAGGAUUGAGCAUCA
B22: chr16:46990815:46990816:-_ENSG00000069345_ENST00000563158|hu_hu|motif|central (ssRNA)
RNA: GGGAGUUCUACAGUCCGACGAUCUCAAAAUGAAGAUGUAAAGCUUUGUGGUUAGUUUAAAUUAUACACUCUGUAGAUACGGUACCAAUUUUAAAAGUUAUACAUAGACCAACAGAUGUCCCUCAGUUCAUCUGGAUUGAUAAGCAACAGAGGAUUGAGCAUCA

In all, about 24,000 sequences were measured (“enrichment r”: median about 0.99, highest 2% from about 3.7 on). These entries were drawn from the full list.

The experiment deals with T1, UNK ZnF1-3. Description: nsRBNS (natural sequence RNA bind-n-seq); RBNS binding buffer (assumed for nsRBNS): 25 mM Tris pH 7.5, 150 mM KCl, 3 mM MgCl2, 0.01% Triton X-100, 500 ug/ml BSA, 20 U/ml SUPERase-In, 4 C; UNK is unkempt and MSI1 is Musashi-1; names of the RNAs are library labels; protein concentration not given here; high values mean tight binding.
For B1, the binding signal was 1.04 enrichment R.

Consider B2, for which the binding signal was determined as 0.701 enrichment R.

Consider B3, for which the binding signal stood at 0.678 enrichment R.

B4 gave a binding signal of 0.541 enrichment R.

B5 yielded a binding signal of 0.675 enrichment R.

On to B6, for which the binding signal was 0.741 enrichment R.

Take B7: the binding signal was 1.06 enrichment R.

In turn, B8 showed a binding signal of 2.11 enrichment R.

The molecule B9 showed a binding signal of 0.852 enrichment R.

Molecule B10 displayed a binding signal of 2.55 enrichment R.

As to B11, the binding signal stood at 1.05 enrichment R.

B12 gave a binding signal of 1.71 enrichment R.

For the molecule B13, the binding signal turned out to be 0.52 enrichment R.

Take B14: the binding signal came out at 0.829 enrichment R.

In turn, B15 yielded a binding signal of 0.786 enrichment R.

For the molecule B16, the binding signal is 0.928 enrichment R.

For B17, the binding signal is 0.703 enrichment R.

The molecule B18 displayed a binding signal of 1.31 enrichment R.

As for B19, the binding signal was 0.709 enrichment R.

Consider B20, for which the binding signal came to 2.82 enrichment R.

The molecule B21 gave a binding signal of 1.07 enrichment R.

As to B22, the binding signal was found to be 0.61 enrichment R.
